About 2,600 (0.93%) of roughly 280,000 compounds were called active. About 8% were inconclusive and are not listed. What follows is part of a selection rich in actives, with near analogues and random picks from the rest. Values without a mark were called inactive. Calls come from the whole dose curve; as a rule, active = well fitted curve in the direction sought with a large enough effect; inconclusive = small, poorly fitted or top-dose-only effect; inactive = flat fitted curve, though single readings scatter.
Experiment: Counterscreen qHTS for Inhibitors of Tau Fibril Formation, Fluorescence Polarization; note: nearly all actives have a fitted effect of over 55% in size
Settings: tau K18 P301L Alexa594 fluorescence, heparin fibrillization; series mostly up to 57.7 µM; activity change, negative = decrease: at the top concentration
Summary of the method: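 Human tau K18 P301L (15 uM unlabeled, 0.24 uM Alexa 594-labeled) in 100 mM sodium acetate pH 7 with 20 uM heparin, 6 hr at 37 C. ThT 30 uM added, 1 hr ambient; Alexa 594 FP and total fluorescence read at 555/632 nm.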
% is set by controls: 0 for no effect and ±100 for the full control effect; potency is the fitted concentration of half-maximal effect; tags give direction and shape of the fitted curve or compound fluorescence and quenching.

Row | Structure (SMILES) | activity change, negative = decrease | Potency
1 | Cc1ccc(-c2csc(-c3cc(C)on3)n2)cc1 | -7.55% | 
2 | COc1ccc(CNc2nc(-c3ccc(Cl)cc3)nn2C(=O)c2ccccc2)cc1 | -27.4% | 
3 | Cc1cc2c(cc1C)C(c1cccc(OC(C)C)c1)CC(=O)N2 (stereo not given) | -7.01% | 
4 | COc1ccc(C(=O)NCC(c2ccc(N(C)C)cc2)N2CCc3ccccc32)c(OC)c1 (stereo not given) | -24.1% | 
5 | COC(=O)c1ccc(NC(=O)c2cnn(-c3ccc(Cl)cc3)c2C2CCN(C(=O)OC(C)(C)C)CC2)cc1 | -24.3% | 
6 | COc1ccc(-c2nc3scc(CCNS(=O)(=O)c4cc(F)ccc4OC)n3n2)cc1OC | -16.3% | 
7 | COc1cc(OC)c2c(-c3cccc(-c4cccc(N)c4)c3)cc(=O)oc2c1 |  | 11.2 µM [quencher] (active)
8 | Cc1ccc(C)c(N2CCN(C(=O)Cn3ncc4c(=O)oc5ccc(C)cc5c43)CC2)c1 | -10.9% | 
9 | CCOc1ccc(N(Cc2ccccc2)C(=O)c2nc(S(C)(=O)=O)ncc2Cl)cc1 | -10.3% | 
10 | CC(C)(C)OC(=O)N1CCC(c2c(C(=O)N3CCN(c4cccc(Cl)c4)CC3)cnn2-c2cccc(Cl)c2)CC1 | -9.84% | 
11 | COc1ccccc1-c1ccnc2[nH]n(-c3ccccc3)c(=O)c12 | -12.9% | 
12 | O=C(Cc1ccccc1)NCc1ccc(F)cc1 | -0.209% | 
13 | CCc1ccc2nc3sc(C(=O)Nc4nnc(CC)s4)c(N)c3cc2c1 | -25.2% | 
14 | CC(C)(C)c1ccc(C(=O)NCCC(=O)NCc2ccco2)cc1 |  | 14.1 µM [quencher] (active)
15 | CCN1CCN(c2ncnc3c2cnn3-c2ccc(C)c(C)c2)CC1 | -19.4% | 
16 | COc1cc(NC(=O)c2cncc(-c3ccc(C#N)cc3)c2)cc(C(=O)Nc2cccc(C(F)(F)F)c2)c1 | -13% | 
17 | CCCN(C(=O)Cn1ncc2c([nH]c3ccc(C)cc32)c1=O)c1ccccc1C | -19.4% | 
18 | COc1ccc(OC)c(Nc2nc(-c3ccc(O)c(O)c3)cs2)c1 |  | 14.1 µM [quencher] (active)
19 | CCOc1cc(-c2cc(-c3ccc(OC)cc3)nc(N)c2C#N)ccc1O | -26% | 
20 | O=C(Nc1ccc2ccccc2c1)Nc1ccc2snnc2c1 |  | 4.47 µM [quencher] (active)
21 | CC1(C)CC(=O)c2ccc(O)cc2O1 | 3.8% | 
22 | CCN(C(=O)CSc1nnc(C)n2c1cc1occc12)c1ccccc1 | -11.2% | 
23 | Oc1ccc(N2CCN(C(=S)NCc3ccccc3)CC2)cc1 | -22.2% | 
24 | CCCC(=O)Nc1ccc(NC(=O)c2sc3ccccc3c2Cl)cc1 | -3.72% | 
25 | COc1cccc(/C=N/Nc2cc(C)nc(-c3ccccc3O)n2)c1O |  | 8.91 µM [quencher] (active)

Row | Structure (SMILES) | activity change, negative = decrease | Potency
26 | COc1ccc(Nc2nc(Cl)nc(NCc3ccco3)n2)cc1 | -5.38% | 
27 | CSc1ccccc1-c1nnc(NC(=O)c2ccc3c(c2)OCCO3)o1 | -1.25% | 
28 | Cc1cc(C)c2oc(-c3cccc(NC(=O)c4cccc(F)c4)c3C)nc2c1 | -18.7% | 
29 | CCOC(=O)c1c(S(=O)(=O)NCC(=O)Nc2ccc(Cl)c(C(F)(F)F)c2)c(C)n(C)c1C | -29.9% | 
30 | COc1ccc(NC(=O)c2cn(-c3ccccc3)nc2SC)cc1 |  | 17.8 µM [quencher] (active)
31 | c1ccc(Nc2n[nH]nc2-c2ccccc2)cc1 | -12.4% | 
32 | Cc1ccc2nc(/C(C#N)=C/c3ccc(-c4ccc(C(=O)OC(C)C)cc4)o3)[nH]c2c1 | -26.4% | 
33 | Cc1ccc(CSc2nc3cccnc3n2Cc2ccc(C(=O)NC3CC3)cc2)cc1 | 2.64% | 
34 | CCCCn1c(CNC(=O)C23CC4CC(CC(C4)C2)C3)nnc1SCC(=O)Nc1ccc(C)cc1 | -19.1% | 
35 | Cc1ccccc1CSc1nc2c([nH]c3ccccc32)c(=O)n1C | -4.83% | 
36 | CC(C)S(=O)(=O)c1csc(NC(=O)Nc2ccc(Cl)cc2)c1Cl |  | 25.1 µM [quencher] (active)
37 | O=C(NCc1ccccc1)c1cccc(NC(=O)N2CCSc3ncccc32)c1 | -0.267% | 
38 | O=C(Cn1cc(SCc2cccc(Cl)c2)c2ccccc21)N1CCCCC1 | -24.4% | 
39 | COc1cccc(-c2nc(Nc3ccncc3)c3ccccc3n2)c1 |  | 10 µM [quencher] (active)
40 | O=C(Nc1cc(Cl)cc(Cl)c1)c1ccc2c(c1)N(Cc1cccc(Cl)c1)C(=O)c1ccccc1S2=O (stereo not given) | -14.3% | 
41 | CCc1ccc(NC(=O)C2CCCN2S(=O)(=O)c2ccc3nc(-c4ccccc4)[nH]c3c2)cc1 (stereo not given) |  | 25.1 µM [quencher] (active)
42 | O=C(O)C1CCN(c2ccc([N+](=O)[O-])cc2[N+](=O)[O-])CC1 | 9.45% | 
43 | Cc1cc(C)cc(-n2ccnc2SCC(=O)Nc2nc3ccccc3s2)c1 | -11.2% | 
44 | Cc1ccc2onc(CC(=O)N3CCN(c4ccc(Cl)cc4)CC3)c2c1 | 2.99% | 
45 | COc1cccc(Nc2nc(N)c([N+](=O)[O-])c(NCc3ccco3)n2)c1 |  | 3.16 µM [quencher] (active)
46 | CCCc1cc(-c2nc(-c3ccc(C)cc3)cs2)ccn1 | -4.64% | 
47 | COc1ncnc2sc3c(c12)CCCC3 | 6.33% | 
48 | CC(C)(C)OC(=O)N1CCC(c2c(C(=O)N3CCc4ccccc4C3)cnn2-c2ccc(F)cc2)CC1 | -6.75% | 
49 | O=C(Nc1nncs1)c1ccccc1NS(=O)(=O)c1cccs1 | -4.18% | 
50 | CCOC(=O)c1cccc(NC(=O)Cn2cnc3nc4c(cc3c2=O)CCCC4)c1 | -12.6% | 

Row | Structure (SMILES) | activity change, negative = decrease | Potency
51 | COc1cccc(NC(=O)Nc2ccc3c(c2)N(C)C(=O)c2ccccc2S3)c1 | -4.99% | 
52 | COc1ccccc1CNC(=O)c1ccc(-n2c(C)cc3c2CCCC3)cc1 | -3.95% | 
53 | CCOc1ccc(NC(=O)c2c(NC(=O)Cc3ccccc3)sc3c2CCCCC3)cc1 | -17.4% | 
54 | CN(CC(=O)Nc1cccc(F)c1)CC(=O)Nc1cccc([N+](=O)[O-])c1 | -23.4% | 
55 | N#C/C(=C/c1ccc(-c2ccccc2[N+](=O)[O-])o1)C(=O)NCCN1CCCCC1 | -11.3% | 
56 | CCN(CC)c1ccc2oc(=O)c(C)nc2c1 |  | 12.6 µM [quencher] (active)
57 | CC1CCC(N2CC(=O)N(CCC3=CCCCC3)C(c3ccc(F)cc3)C2=O)CC1 (stereo not given) | 0.383% | 
58 | Cc1nc2ccn(Cc3cccnc3)c(=O)c2cc1C(=O)N1CCN(c2ccccc2F)CC1 | -0.563% | 
59 | Cc1ccc(-c2csc(-c3c[nH]c4ccccc34)n2)cc1 |  | 7.08 µM [quencher] (active)
60 | CCN(C(=O)Cn1cnc2sc(C)c(S(=O)(=O)N3CCN(c4ncccn4)CC3)c2c1=O)c1ccccc1F | -6.1% | 
61 | Cn1c(=O)c2c(nc(NCCc3ccccc3)n2Cc2ccccc2Br)n(C)c1=O | 0.274% | 
62 | O=C(Nc1ccccc1)Nc1nc2ccccc2s1 | -24.8% | 
63 | O=C(CN1CCN(CC(=O)Nc2ccc3c(c2)OCO3)CC1)Nc1ccc(F)cc1 | -2.95% | 
64 | COc1cccc(N2CCN(C(=O)CCCCCn3c(=O)[nH]c4ccccc4c3=O)CC2)c1 | -25.4% | 
65 | Clc1ccc(Nc2nc(-c3cccs3)cs2)nc1 |  | 14.1 µM [quencher] (active)
66 | Cc1cc2c(cc1S(=O)(=O)CCC(=O)Nc1ccc(OC(F)(F)F)cc1)OCC(=O)N2 | -24.4% | 
67 | Cc1ccccc1NC(=S)NNC(=O)c1cccc(Br)c1 | -9.27% | 
68 | CCOc1ccc(-n2c(SCC(=O)NCc3ccccc3)nc3n[nH]c(C)c3c2=N)cc1 | -26.8% | 
69 | Cc1nn(C)cc1/C=N/NC(=O)c1sc2ccccc2c1Cl | -17.1% | 
70 | CC(=O)Nc1cccc(/C(C)=N/NC(=O)c2ccccc2Cl)c1 | -8.65% | 
71 | COc1ccc(CCNC(=O)Cn2c(=O)cc(C(F)(F)F)c3c(C)nn(C)c32)c(OC)c1 | -5.48% | 
72 | Cc1ccc(C)c2sc(NC(=O)c3ccc(S(=O)(=O)N4CCCC4)cc3)nc12 | -21.1% | 
73 | O=C(Nc1ccc2oc(-c3ccc4ccccc4c3)nc2c1)c1cccs1 | -27.6% | 
74 | Oc1cc2c(cc1O)CN(C(=S)NCCc1ccc(Cl)cc1)CCC2 |  | 10 µM [quencher] (active)
75 | Cc1cc(O)ccc1-c1cnc2ccccc2n1 | -23.3% | 

Row | Structure (SMILES) | activity change, negative = decrease | Potency
76 | COc1ccc(NC(=O)COCc2cc(-c3ccco3)on2)cc1 | -5.46% | 
77 | CCc1ccc(NC(=O)c2cc(S(=O)(=O)NC3CCCCCC3)ccc2F)cc1 | -23.9% | 
78 | CCCN(CCC)S(=O)(=O)c1ccc(C(=O)Nc2sc3c(c2C(=O)OC)CCN(CC)C3)cc1 | -6.21% | 
79 | COc1ccc(/C=C/C(=O)Nc2ccc3c(c2)OCCO3)cc1OC | -28.9% | 
80 | Cc1nc(NC(=O)CN(C)S(=O)(=O)c2ccc(Cl)cc2)sc1C | -18% | 
81 | CCOC(=O)C1CCCN(C(=O)c2ccc3c(c2)sc2nc(-c4ccc(CC)cc4)cn23)C1 (stereo not given) | 2.07% | 
82 | COc1ccc2[nH]cc(CCNc3nc(-c4cccc(NS(C)(=O)=O)c4)nc4ccccc34)c2c1 |  | 28.2 µM [quencher] (active)
83 | CCc1ccccc1NC(=O)c1sc2nc3c(cc2c1N)CN(Cc1ccccc1)CC3 | -23% | 
84 | CCOC(=O)c1c(NC(=O)C(C)Sc2c[nH]c3ccccc23)sc2c1CCC2 (stereo not given) |  | 7.94 µM [quencher] (active)
85 | COCCNc1ccnc(-c2cccc(NS(C)(=O)=O)c2)n1 | -11.8% | 
86 | Cc1ccc2nc(N3CCN(c4cccc(Cl)c4)CC3)c3nnnn3c2c1 | -17.8% | 
87 | O=C1c2ccccc2C(=O)N1CCCc1nc(-c2ccccc2)no1 | -12.6% | 
88 | CCCNC(=O)CCn1nc(-c2ccccc2)c2ccccc2c1=O | -6.14% | 
89 | CCN(CCCNC(=O)c1cc2cc3cc(OC)ccc3nc2s1)c1ccccc1 |  | 4.47 µM [quencher] (active)
90 | CN(c1ccccc1)c1nc(N)c([N+](=O)[O-])c(NCc2ccco2)n1 | -11.3% | 
91 | CC1=C(C(=O)OCC(C)C)C(c2ccc(OCc3ccccc3)cc2)N2C(=O)CCSC2=N1 (stereo not given) | -27.6% | 
92 | Cc1cc2c(cc3c(SCc4nc(-c5ccccc5)oc4C)nnc(C)n32)o1 | -15.1% | 
93 | COc1ccccc1CSc1ncc(-c2ccc([N+](=O)[O-])cc2)[nH]1 |  | 28.2 µM [quencher] (active)
94 | CCOc1cc(C2C(C(=O)OC)=C(C)NC3=C2C(=O)c2ccccc23)ccc1O (stereo not given) |  | 17.8 µM [quencher] (active)
95 | CCC1CCCCN1C(=O)Cn1c(=O)n(CCCCCC(=O)NCc2ccccc2)c(=O)c2sccc21 (stereo not given) | -9.54% | 
96 | CN(C)CCCNC(=O)c1ccc2[nH]c3ccccc3c2c1 | 0.618% | 
97 | O=C(CSCc1cnn(-c2ccccc2)c1-n1cccc1)NCc1ccc(Cl)cc1 | 14.4% | 
98 | COC(=O)CSc1nccc(-c2cccs2)n1 | 0.872% | 
99 | Cc1cc(C)cc(Nc2ncnc3onc(-c4ccc(F)cc4)c23)c1 | -27.8% | 
100 | CCN(CC)c1ccc(/C=N/Nc2nc(C)cc(C)n2)c(O)c1 | 2.1% | 
